Assay results reported in PubChem BioAssay (NCI).
The panel holds about 83,000 compounds, 20% with a hit somewhere; the sample as a whole holds those more often.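 Method: cells in 96-well plates; compound added at one concentration; 48 h incubation; percent growth measured; values under 10 scored active.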 A number with no mark means an inactive call. Active and inactive are the calls of the source.

Tests used:
Test in all cases: NCI-60 one-dose screen, 48 h (100 = growth as untreated, 0 = no growth, -100 = all killed)
Settings in all cases: 10 µM unless noted
HCT-15 colon = system: HCT-15 colon
HT29 colon = system: HT29 colon
SNB-75 CNS = system: SNB-75 CNS
SNB-19 CNS = system: SNB-19 CNS
U251 CNS = system: U251 CNS
PC-3 prostate = system: PC-3 prostate
UACC-62 melanoma = system: UACC-62 melanoma
LOX IMVI melanoma = system: LOX IMVI melanoma
SK-MEL-28 melanoma = system: SK-MEL-28 melanoma
SK-MEL-2 melanoma = system: SK-MEL-2 melanoma
EKVX NSCLC = system: EKVX NSCLC
SN12C renal = system: SN12C renal
UO-31 renal = system: UO-31 renal
TK-10 renal = system: TK-10 renal
ACHN renal = system: ACHN renal
A498 renal = system: A498 renal
CCRF-CEM leukemia = system: CCRF-CEM leukemia
MOLT-4 leukemia = system: MOLT-4 leukemia
CAKI-1 renal = system: CAKI-1 renal

Row | Compound | growth (HCT-15 colon) | growth (HT29 colon) | growth (SNB-75 CNS) | growth (SNB-19 CNS) | growth (U251 CNS) | growth (PC-3 prostate) | growth (UACC-62 melanoma) | growth (LOX IMVI melanoma) | growth (SK-MEL-28 melanoma) | growth (SK-MEL-2 melanoma) | growth (EKVX NSCLC) [%] | growth (SN12C renal) | growth (UO-31 renal) | growth (TK-10 renal) | growth (ACHN renal) | growth (A498 renal) [%] | growth (CCRF-CEM leukemia) | growth (MOLT-4 leukemia) | growth (CAKI-1 renal) [%]
1 | FC(F)(F)Oc1ccc2nc3nc4ccc[nH]c4cc3c2c1 | 87% | 73.9% | 61.7% | 58.3% | 65.6% | 80% | 81% | 80% | 94.6% | 98% | 62.8 | 87.5% | 61.8% | 64.7% | 56.4% | 98.1 | 75.7% | 68.9% | –
2 | CCN1CCN(c2nc(NCCCNc3ccnc4cc(Cl)ccc34)c3ccccc3n2)CC1 | 25.8% | -16% (active) | 57% | 16.5% | -26.7% (active) | 37% | -75.6% (active) | -69.3% (active) | -66.4% (active) | -10.5% (active) | 63.1 | 48.2% | -5.29% (active) | 42.3% | 5.28% (active) | 81 | 12.2% | 13.6% | –
3 | COc1cc(-c2nn(-c3ccc(C(=O)O)cc3)cc2C(=O)O)ccc1O | 48.6% | 110% | 36.6% | 58.4% | 78.5% | 66.9% | 90% | 44.4% | 63.5% | 88.1% | 76.4 | 81.4% | 56.1% | 122% | 44.8% | 97.9 | 67.9% | 90% | –
4 | CCc1nc(N)nc(N)c1C#CC(C)c1ccc(-c2ccncc2)cc1Cl (centres undefined) | 13.3% | 4.74% (active) | -9.88% (active) | 20.9% | 13.8% | 21.6% | 13.2% | 13.9% | 40.4% | 33.3% | 25 | 18.4% | 10.9% | 18.8% | 14.1% | 22.7 | 10.9% | 10.2% | –
5 | O=C(O)c1ccc(N=CC(=O)c2ccc(-c3ccccc3)cc2)cc1 | 113% | 103% | 109% | 101% | 98.5% | 86.2% | 93.5% | 101% | 101% | 108% | 99.3 | 95.8% | 93.5% | – | 96.2% | – | -57.9% (active) | 99.9% | 102
6 | CC1C(/C=N/Nc2ccccc2)C(C#N)(C#N)C1(C#N)C#N (centres undefined) | 69.2% | 97.6% | 71.7% | 98.6% | 101% | 65.9% | 5.25% (active) | 38.7% | 100% | 85.2% | 71.8 | 86.5% | 52% | 130% | 44.4% | 99.9 | 58% | 67% | –
7 | COc1cc(-c2nn(-c3ccc(Br)cc3)cc2C(=O)O)ccc1O | 103% | 101% | 92.2% | 103% | 109% | 97.2% | 109% | 102% | 119% | 83.1% | 87.2 | 109% | 82.4% | 125% | 112% | 107 | 90.1% | 78.7% | –
8 | COc1ccc(N=Nc2nccs2)c(O)c1 | 25.4% | 40.2% | 81.9% | 51.4% | 27.8% | 42.1% | 36.8% | 11.5% | 81.4% | 64.2% | 30.9 | 50.3% | 13.1% | 51.3% | 18.4% | 86.5 | 4.6% (active) | 4.68% (active) | –
9 | CCCCCC(=O)Oc1ccc(/C(=C(\C)c2ccc(OC)cc2)c2ccc(OCCN3CCCCC3)cc2)cc1 | 9.94% (active) | 8.71% (active) | 64% | 74.4% | 45.4% | 51.1% | 6.92% (active) | 33.5% | 27.6% | 64.7% | 58.5 | 73.8% | 56.2% | 92.7% | 74.4% | 92.3 | – | 25.1% | –
10 | Cc1cc(N2CCN(C)CC2)nc(NC2CCCC(Nc3ccnc4cc(Cl)ccc34)C2)n1 (centres undefined) | -35.7% (active) | -53.1% (active) | -25.6% (active) | 9.07% (active) | -51.4% (active) | 8.55% (active) | -90.7% (active) | -81.8% (active) | -75.8% (active) | -66.7% (active) | 34.4 | -21% (active) | -100% (active) | -75.8% (active) | -88.6% (active) | 54.5 | – | 1.05% (active) | –
11 | COc1cc(-c2nn(-c3ccc(C)cc3)cc2C(=O)O)ccc1O | 99.4% | 107% | 87.5% | 97.7% | 108% | 91% | 96.1% | 86% | 104% | 93.5% | 88.3 | 99.8% | 74.7% | 133% | 97.5% | 110 | 97.5% | 83.2% | –
12 | O=c1cc(CSc2nnc(-c3ccc(F)cc3)o2)c2ccc3ccccc3c2o1 | 98.4% | 95% | 98.3% | 101% | 102% | 92.5% | 93.5% | 87.7% | 110% | 87% | 88.7 | – | 77.7% | 102% | 96.7% | 94.6 | 112% | 95.9% | 91.1
13 | CC[N+](CC)=c1sc2c(s1)C(c1ccc(Cl)cc1)Oc1ccc(Cl)cc1-2 (centres undefined) | 62.9% | 0.814% (active) | 4.43% (active) | 12% | -53.8% (active) | 3.92% (active) | -2.82% (active) | -62.7% (active) | 18% | -31.3% (active) | 16.4 | 5.19% (active) | 70.5% | 44% | 88.5% | 28.6 | -17% (active) | -10.1% (active) | –
14 | Clc1ccc2c(NCCCCNc3nc(N4CCCCC4)nc4ccccc34)ccnc2c1 | -38.2% (active) | -14.2% (active) | -59.5% (active) | 18.6% | -32.9% (active) | 25.6% | -86.9% (active) | -73.8% (active) | -71.1% (active) | -65.9% (active) | 38.9 | 20.3% | -55.6% (active) | – | -43.7% (active) | 41.1 | -22.9% (active) | 1.5% (active) | –
15 | Clc1ccc2c(NCCNc3nc(N4CCCCC4)nc4ccccc34)ccnc2c1 | -30.1% (active) | -28% (active) | -23.2% (active) | 13.2% | -81.7% (active) | 9.71% (active) | -90.7% (active) | -83.6% (active) | -79.2% (active) | -61.8% (active) | 32.9 | -2.91% (active) | -97.6% (active) | -32.5% (active) | -72.8% (active) | 75.8 | – | 7.69% (active) | –
16 | COc1ccc(NC(=O)c2ccc(/C=C/C(=O)c3ncc[nH]3)cc2)cc1 | 35.2% | 3.59% (active) | 75% | 56.1% | 18.8% | 92.3% | 78.2% | 26.9% | 102% | 97.6% | 79.8 | 70.8% | 48.4% | 88.8% | 86.3% | 86.8 | 29.1% | 62.4% | –
17 | N#Cc1nnn(-c2ccc(S(N)(=O)=O)cc2)c1NCC(=O)c1ccccc1 | 98.3% | 95.5% | 80% | 92.2% | 93.6% | 84.1% | 96% | 94.1% | 111% | 97.8% | 90.9 | 97.1% | 78.9% | 107% | 99.5% | 101 | 83.6% | 89.9% | –
18 | CCc1nc(N)nc(N)c1C#CC(C)c1cc(-c2ccnc(C)c2)c2oc(C)nc2c1 (centres undefined) | 10.7% | 6.46% (active) | -23.2% (active) | 7.53% (active) | 3.52% (active) | 16.5% | -12.3% (active) | -18.8% (active) | 41.1% | 30.1% | 19.2 | 6.91% (active) | 9.81% (active) | 25.2% | 9.82% (active) | 10.8 | 0.474% (active) | 1.69% (active) | –
